Screening results: PubChem BioAssay, National Center for Advancing Translational Sciences (NCATS)
Hits are enriched below; roughly 3.3% of the tested compounds scored in any of these assays.
AmpC inh detg = blocks E. coli AmpC beta-lactamase in detergent assay; P00811; Potency, µM (doses to about 114 µM), usual class: inhibitors; 370,000 tested, 0.041% active; AmpC hydrolysis of nitrocefin, absorbance 480 nm, 0.01% Triton; also: nearly all actives have a fitted effect of over 25% in size
Target sequence (P00811 whole entry, looked up): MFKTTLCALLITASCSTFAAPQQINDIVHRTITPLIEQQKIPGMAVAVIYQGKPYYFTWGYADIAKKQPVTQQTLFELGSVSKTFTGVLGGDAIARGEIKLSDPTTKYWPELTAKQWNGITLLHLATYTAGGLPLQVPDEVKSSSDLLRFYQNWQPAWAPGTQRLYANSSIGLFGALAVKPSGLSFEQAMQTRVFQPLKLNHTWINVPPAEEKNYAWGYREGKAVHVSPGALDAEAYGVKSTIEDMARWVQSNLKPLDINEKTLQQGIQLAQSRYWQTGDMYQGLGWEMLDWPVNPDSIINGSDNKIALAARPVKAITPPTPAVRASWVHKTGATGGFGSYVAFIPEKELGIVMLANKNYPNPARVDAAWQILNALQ
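20 mM phosphate pH 7.0 + 0.01% (detergent screen) or 0.0001% Triton X-100; 5.3 nM AmpC reagent; cpd preinc 15 min RT; nitrocefin (800 uM stock) to start; A480 q20 s × 4 min; Activity was normalised to no-enzyme and no-compound control wells.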
RE007 growth inh = less growth of the S. pombe RE007 Vpr strain; 360,000 tested, 0.21% active; AID 651644; S. pombe RE007 Vpr strain, BacTiter-Glo ATP luminescence, 24 h; Potency, µM (series often up to 92.2 µM), usual class: inhibitors; active = well fitted falling curve with a large enough effect; inconclusive = small, poorly fitted or top-dose-only effect; inactive = no such curve, though single readings can be large or run the other way; also: nearly all actives have a fitted effect of over 50% in size
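Fission yeast RE007 carrying one integrated HIV-1 vpr copy, seeded at OD 0.01 in PMG+AL medium with 23 nL pinned compound. Grown 24 h at 30 degrees; viability read by BacTiter-Glo luminescence after 5 min.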
Sm TGR inh = inhibitors of Schistosoma mansoni thioredoxin glutathione reductase. Q962Y6. purified TGR, DTNB reduction, TNB absorbance 405 nm. Potency, µM (doses to about 114 µM), hits mostly inhibitors. 360,000 tested, 3% active; also: nearly all actives have a fitted effect of over 60% in size
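TGR 20 nM + NADPH 100 uM (dispensed conc.), cpd preinc 15 min RT; start with NADPH (500 uM addition) then DTNB (15 mM addition). Kinetic TNB absorbance, 405 nm filter. Four-parameter Hill fit across titration.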
AmpC no deterg = inhibitors of E. coli AmpC beta-lactamase without detergent. P00811. AmpC nitrocefin hydrolysis, absorbance 480 nm, 0.0001% Triton. Potency, µM (doses to about 57.1 µM), most hits filed as inhibitors. 330,000 tested, 0.52% active; also: nearly all actives have a fitted effect of over 20% in size
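AmpC (5.3 nM in the dispensed reagent) in 20 mM phosphate pH 7.0 with 0.01% (detergent screen) or 0.0001% Triton X-100 was preincubated with compounds for 15 min at room temperature. Nitrocefin was then added from an 800 uM solution, and hydrolysis was followed at 480 nm.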
SARS PLP yeast = SARS-CoV PLP inhibition in yeast; S. cerevisiae expressing SARS-CoV PLpro, growth rescue; Potency, µM (top dose mostly 32.9 µM), hits mostly activators; 330,000 tested, 0.19% active; calls by dose curve; also: nearly all actives have a fitted effect of over 55% in size
TbPYK inhibitor = inhibitors of Trypanosoma brucei pyruvate kinase; Q57TT1; TbPYK enzyme, Kinase-Glo Plus ATP luminescence, 45 min; Potency, µM (titrated, usually from 76.8 µM), hits mostly inhibitors; 410,000 tested, 0.12% active; AID 624173; also: nearly all actives have a fitted effect of over 50% in size
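Luminescence from Kinase-Glo Plus, added after a 45-minute room-temperature reaction, served as the end-point read-out. The enzyme and substrate were preincubated with compound before ADP (130 uM final) initiated turnover. Concentration-effect curves came from normalized qHTS data.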
A number is an active result; i = inactive; ? = inconclusive; nt = not tested or not shown; [ ] = another dose, or the depositor's remark. Unless noted, calls follow the shape of the dose curve; as a rule, active = well fitted curve in the direction sought with a large enough effect; inconclusive = small, poorly fitted or top-dose-only effect, or another doubt; inactive = no such curve, though single readings can be large; an effect the other way counts as inactive or inconclusive.

SMILES	AmpC inh detg	RE007 growth inh	Sm TGR inh	AmpC no deterg	SARS PLP yeast	TbPYK inhibitor
Cc1ccccc1-c1nc(CS(=O)(=O)CC(=O)NC2CCCC2)c(C)o1	i	i	40µM	i	i	i
CC(NC(=O)/C(C#N)=C/c1ccco1)c1ccccc1 (stereo not given)	i	i	i	i	i	i
Cc1oc2ccc(O)c(CN(C)Cc3ccccc3)c2c1C(=O)Nc1cccc(C(F)(F)F)c1	i	nt	i	nt	nt	i
O=C(Cn1cc(S(=O)(=O)c2ccccc2)c(=O)c2cc3c(cc21)OCO3)Nc1ccccc1	i	nt	i	nt	nt	i
Cc1cccc(CC(=O)OCn2nnc3ccccc3c2=O)c1	i	i	i	10µM	i	i
Cc1cc(C(=O)NNC(=O)/C=C/c2ccco2)c(C)o1	?	i	2.82µM	i	i	i
Cc1ccc(/C=c2\s/c(=C(/C#N)C(=O)N3CCCC3)n(Cc3ccco3)c2=O)s1	i	i	5µM	i	i	i
CC(C)(C)OC(=O)N1CCC(c2c(C(=O)NCc3ccco3)cnn2-c2ccccc2Cl)CC1	i	nt	i	nt	nt	i[15.4 µM]
Cc1cccc(C(=O)NC(=O)Nc2ccc(-c3cc(C(F)(F)F)nn3-c3ccccc3)cc2)c1	i	nt	i	nt	nt	i
Cc1ccc(O)c(NC(=O)c2ccc(Br)c(S(=O)(=O)N3CCCCC3)c2)c1	i	nt	i	nt	nt	i
COc1cc(Cl)cc2c1Sc1ccccc1/C2=C/CCN(C)C	i	i	18µM	i	i	i
COC(=O)C1=C(C)N(Cc2ccccc2)C(=O)N[C@H]1c1ccco1	nt	i	nt	nt	nt	i
CC(=O)c1cc(NC(=O)c2ccc(C)cc2)c(=O)oc1C	i	i	40µM	i	i	i
CSc1ccn(CCC(=O)O)c(=O)n1	i	i	i	i	10µM	i
COc1ccc2c(c1)OC[C@H]1[C@H]2N2C(=O)CN(Cc3ccc(F)cc3)C(=O)[C@@]2(C)[C@H]1c1ccccc1	i	i	i	i	i	i
COc1cc(NC(=S)NC(=O)c2cccs2)ccc1NC(=O)C(C)C	i	i	18µM	i	i	i
CCn1cc(S(=O)(=O)c2cccc(C)c2)c(=O)c2cc(F)c(N3CCN(c4ccccc4)CC3)cc21	i	nt	i	nt	nt	i
COc1ccccc1N1CCN(CC(=O)c2ccc3ccn(C(C)=O)c3c2)CC1	i	i	25.1µM	i	i	i
Cc1sc(N/N=C/C=C/c2ccccc2)nc1-c1ccccc1	i	i	i	i	12.6µM	i
Cc1nc(Cl)nc(N(C)c2ccccc2)c1[N+](=O)[O-]	i	i	4.5µM	i	i	i
COC(=O)c1sccc1S(=O)(=O)N1CCN(c2cccc(C)c2C)CC1	i	nt	i	nt	nt	i
O=C(NCCc1ccccc1)C1CCC(=O)N(Cc2cccc(C(F)(F)F)c2)C1 (stereo not given)	i	i	89µM	i	i	i
NC(Cc1cc(O)c(O)cc1O)C(=O)O (stereo not given)	50.1µM	nt	15.8µM	7.08µM	i	nt
CCn1c(C)nc([N+](=O)[O-])c1Sc1ccc(F)cc1	i	i	39.8µM	i	i	i
COc1ccc(NC(=O)c2oc3ccccc3c2NC(=O)c2cc(C)cc(C)c2)c(OC)c1	i	nt	i	nt	nt	i
SMILES	AmpC inh detg	RE007 growth inh	Sm TGR inh	AmpC no deterg	SARS PLP yeast	TbPYK inhibitor
CC(C)c1ccc(S(=O)(=O)Nc2cc3c(cc2NCc2ccccc2)n(C)c(=O)n3C)cc1	i	nt	i	nt	nt	i
O=C(/C=C/c1ccc(Cl)cc1)NC(=S)Nc1ccc(C(=O)O)cc1	i	i	10µM	i	i	i
O=C(Cn1c(-c2cccs2)cc2cc(Cl)ccc21)N1CCN(c2ccccc2F)CC1	i	nt	i	nt	nt	i
Cc1ccc(CNC(=O)c2ccc(CNS(=O)(=O)c3ccc4c(c3)C(C)(C)C(=O)N4C)cc2)o1	i	i	50µM	i	i	i
C#CCOCCOCCOCCNc1nc(N2CCN(C(=O)[C@H](CCCCN)n3cc([C@@H](N)CC(C)C)nn3)CC2)nc(N2CCN(C(=O)[C@H](Cc3ccc(O)cc3)n3cc([C@@H](N)CC(C)C)nn3)CC2)n1	i	i	i	i	i	i
Cc1oc(-c2ccc(C(=O)NCc3ccc(N(C)C)cc3)cc2)nc1COc1ccccc1	i	nt	i	nt	nt	i
COc1ccc(CN2C(=O)c3cccnc3C2Nc2ccc(OC)c(Cl)c2)cc1 (stereo not given)	i	i	i	i	i	i
O=C(COC(=O)/C=C/c1cccc(Br)c1)NC1CCCCC1	i	i	i	i	i	i
NS(=O)(=O)c1ccc(NC(=O)c2ccc(-c3ccccc3)cc2)cc1	i	i	i	i	i	i
CCN1CCN(C(=O)CS(=O)(=O)Cc2nc(-c3ccc(C)cc3)oc2C)CC1	i	i	i	10µM	i	i
Cc1ccc(CNS(=O)(=O)c2c(C)[nH]c(C)c2C(=O)N2CCCCC2)o1	i	i	45µM	i	i	i
O=C(NCc1ccco1)/C(=C/c1ccco1)NC(=O)c1ccco1	i	i	25.1µM	i	i	i
COc1ccc(S(=O)(=O)N2CCCN(C)CC2)cc1	i	i	39.8µM	i	i	i
CCOc1cc(/C=C\[N+](=O)[O-])ccc1OCC(=O)N1CCOCC1	i	i	10µM	i	i	?
Cc1ccccc1-c1nc(CS(=O)(=O)CC(=O)NCCc2ccccc2)c(C)o1	i	i	?	i	i	i
O=C(Cn1nc(C(=O)O)c2ccccc2c1=O)Nc1cc(Cl)cc(Cl)c1	i	i	i	11.2µM	i	i
CCc1ccc(NC(=O)Cn2ccn(-c3ccc(OC)cc3)c(=O)c2=O)cc1	i	nt	i	nt	nt	i
O=C(CNC(=O)c1ccccc1)NCCc1ccc(O)c(O)c1	i	nt	3.16µM	i	i	nt
Cc1ccc2c(c1)C(c1ccc(F)cc1)N(C(=O)c1cccc(C(F)(F)F)c1)CC(=O)N2 (stereo not given)	i	nt	i	nt	nt	i
N#Cc1c(NC2CCCCC2)nc(-c2ccco2)c2c1CCCC2	i	i	35µM	i	i	i
Cc1cc(O)c(-c2cc(O)c(C)cc2O)cc1O	?	i	1.3µM	i	i	?
O=C(NCc1ccco1)/C(=C\c1ccc(F)cc1)NC(=O)c1ccco1	i	i	31.6µM	i	i	i
COc1ccc2[nH]c(=O)c(CNc3ccccc3C)cc2c1	i	i	?	i	i	i
O=C(/C=C/c1cccnc1)c1ccc(F)c(F)c1	i	i	28.2µM	i	i	i
